These results are taken from PubChem BioAssay.

The structures appear in SMILES notation. Activity calls are given as the source filed them.

Assay [1] in a line: small molecules captured by biotinylated probe aFSTL3 – biochemical, small-molecule microarray, fluorescence 635/667, stem cell growth factor project, primary screen (AID 1064).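 Further: measures binding of the biotinylated anti-FSTL3 antibody to printed compounds.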 Particulars: higher = more signal.
Assay [2] is described as follows: binders from COS7 lysate, DM2A8 probe, primary screen, torsin A project, cell lysate, small-molecule microarray, fluorescence 635/667 (AID 1065). Particulars: higher = more signal, COS7 lysate expressing mutant human TOR1A.
Assay [3] in a line: small molecules captured by biotinylated probe aFGF2 – biochemical, small-molecule microarray, fluorescence 635/667, stem cell growth factor project, primary screen (AID 1067).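 Further: measures binding of biotinylated aFGF2 protein to printed compounds on slides; z-score merges feature fluorescence and signal-to-noise across triplicate slides.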 The following applies: higher = more signal.
Assay [4] is described as follows: small molecules captured by biotinylated probe aFGF10 – biochemical, small-molecule microarray, fluorescence 635/667, stem cell growth factor project, primary screen (AID 1071).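 Further: score merges 667 nm spot intensity and signal to noise from triplicate slides.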 The following applies: higher = more signal.
Assay [5] deals with Neurogenic locus notch homolog protein 2 (Homo sapiens) (UniProt Q04721). The assay is described as follows: small molecules binding Notch2 protein – biochemical, small-molecule microarray, 635 nm fluorescence, stem cell growth factors, primary screen (AID 1073). Particulars: higher = more signal.
Assay [6] has as its target Pro-neuregulin-1, membrane-bound isoform (Homo sapiens) (UniProt Q02297). In words: small molecules binding neuregulin-1 protein – biochemical, small-molecule microarray, fluorescence 635/667, psychiatric disease protein project, primary screen (AID 1075).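 Further: score combines 667 nm spot fluorescence with signal to noise.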 The following applies: NRG1 binding, 635 nm fluorescence, higher = more signal.
Assay [7] relates to Neuregulin-1 EGF-like domain. The assay is described as follows: small molecules binding NRG1 EGF domain – biochemical, small-molecule microarray, 635 nm fluorescence, primary screen (AID 1081).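 Further: binding of the protein to compounds printed on small-molecule microarray slides.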 Particulars: higher = more signal.
Assay [8] in a line: FRG1 expression reporter modulators in myotubes – cell-based, C2C12 myotubes, firefly/Renilla luciferase, luminescence, FRG1 inhibition for FSHD, primary screen (AID 1084). Particulars: FRG1 promoter luciferase, higher = more signal, called active from +8 up or from −8 down.
Assay [9] in a line: small molecules captured by biotinylated probe aFST – biochemical, small-molecule microarray, fluorescence 635/667, stem cell growth factor project, primary screen (AID 1086).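 Further: score merges 667 nm fluorescence with signal-to-noise of each printed compound spot.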 The following applies: higher = more signal.
The nature of assay [10]: binders of probe aHhip on microarray, primary screen, stem cell growth factor project, biochemical, small-molecule microarray, fluorescence 635/667 (AID 1087).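 Further: score merges spot fluorescence at 667nm with spot signal to noise ratio.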 The following applies: higher = more signal.
Assay [11] concerns PRMT1 (protein arginine N-methyltransferase 1). In words: small molecules binding arginine methyltransferase PRMT1 – biochemical, small-molecule microarray, 635 nm fluorescence, primary screen (AID 1088).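 Further: binding of Prmt1 protein to compounds spotted on small-molecule microarray slides.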 The following applies: higher = more signal.
Assay [12] is described as follows: growth effects on S. cerevisiae YJM789 – YJM789 clinical isolate, OD600, 24 h, basal, primary screen (AID 1089).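 Further: growth of clinical yeast isolate S. cerevisiae YJM 789 seeded 1000 cells per well; test concentration not given here.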 Particulars: higher = more signal, called active from +8 up or from −8 down.
Assay [13] is described as follows: S. pombe growth modifiers, basal conditions – strain 972, OD600, 24 h, no modulator, primary screen (AID 1090).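 Further: basal condition with compound alone and no growth modifier present; test concentration not given here.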 The following applies: S. pombe 972 growth, higher = more signal, called active from +8 up or from −8 down.
Assay [14] can be described thus: budding yeast growth modifiers under rapamycin – strain BY4716, OD600, 96 h, primary screen (AID 1091). Further: test concentration not given here. The following applies: S. cerevisiae BY4716 + rapamycin, higher = more signal, called active from +8 up or from −8 down.
Assay [15] has as its target Torsin-1A-interacting protein 2 (Homo sapiens) (UniProt Q8NFQ8). The assay is described as follows: small molecules binding lysate-expressed LULL1 – cell lysate, human LULL1 lysate, 635/667 nm fluorescence, primary screen (AID 1092).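 Further: score merges per-feature 667 nm fluorescence with signal-to-noise.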 Particulars: small-molecule microarray, hLULL1 lysate binding, 635 nm fluorescence; higher = more signal.
Assay [16] in a line: optical density change of DRC41 E. coli – strain DRC41, OD650, 24 h, E. coli filamentation project, primary screen (AID 1093).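 Further: MC1000 strain lacking acrAB efflux and sulA so SOS filamentation is blocked; test concentration not given here.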 Particulars: E. coli DRC41 growth, higher = more signal, called active from +8 up or from −8 down.
Assay [17] in a line: probe aLefty2 binding to arrayed compounds – biochemical, biotinylated probe, 635/667 nm fluorescence, primary screen (AID 1094).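 Further: score merges spot fluorescence near 667 nm with spot signal-to-noise ratio.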 Particulars: small-molecule microarray, higher = more signal.
Assay [18] deals with Noggin (protein binding on small-molecule microarray). In words: small molecules binding Noggin protein – biochemical, 635/667 nm fluorescence, primary screen (AID 1095).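 Further: score merges 667 nm feature fluorescence with signal to noise over triplicate slides.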 Particulars: 635 nm fluorescence, higher = more signal.
The target of assay [19] is Neurogenic locus notch homolog protein 3 (Homo sapiens) (UniProt Q9UM47). The assay is described as follows: small molecules binding NOTCH3 protein – biochemical, 635/667 nm fluorescence, primary screen (AID 1096). Particulars: small-molecule microarray, 635 nm fluorescence, higher = more signal.
Assay [20] in a line: probe aEGFR binding to arrayed compounds – biochemical, biotinylated probe, 635/667 nm fluorescence, primary screen (AID 1097).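 Further: probe is a biotinylated anti-EGFR antibody binding compounds printed on slides; score combines fluorescence near 667 nm and signal to noise of each spot.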 The following applies: small-molecule microarray, higher = more signal.

Sequence of Torsin-1A-interacting protein 2 (Homo sapiens) (Q8NFQ8 whole entry, looked up): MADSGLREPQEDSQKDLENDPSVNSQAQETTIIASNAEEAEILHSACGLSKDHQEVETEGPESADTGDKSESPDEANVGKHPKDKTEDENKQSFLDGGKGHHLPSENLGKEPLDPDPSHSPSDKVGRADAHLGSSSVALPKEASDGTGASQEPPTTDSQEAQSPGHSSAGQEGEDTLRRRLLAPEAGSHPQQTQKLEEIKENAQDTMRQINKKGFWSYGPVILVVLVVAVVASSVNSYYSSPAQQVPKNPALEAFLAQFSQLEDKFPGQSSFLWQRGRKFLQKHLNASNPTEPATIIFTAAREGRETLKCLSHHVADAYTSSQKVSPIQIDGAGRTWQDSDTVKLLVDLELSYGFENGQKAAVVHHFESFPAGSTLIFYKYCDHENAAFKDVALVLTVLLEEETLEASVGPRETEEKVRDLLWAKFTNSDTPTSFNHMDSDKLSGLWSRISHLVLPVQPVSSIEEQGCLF
Sequence of Neurogenic locus notch homolog protein 2 (Homo sapiens) (Q04721 whole entry, looked up, canonical isoform): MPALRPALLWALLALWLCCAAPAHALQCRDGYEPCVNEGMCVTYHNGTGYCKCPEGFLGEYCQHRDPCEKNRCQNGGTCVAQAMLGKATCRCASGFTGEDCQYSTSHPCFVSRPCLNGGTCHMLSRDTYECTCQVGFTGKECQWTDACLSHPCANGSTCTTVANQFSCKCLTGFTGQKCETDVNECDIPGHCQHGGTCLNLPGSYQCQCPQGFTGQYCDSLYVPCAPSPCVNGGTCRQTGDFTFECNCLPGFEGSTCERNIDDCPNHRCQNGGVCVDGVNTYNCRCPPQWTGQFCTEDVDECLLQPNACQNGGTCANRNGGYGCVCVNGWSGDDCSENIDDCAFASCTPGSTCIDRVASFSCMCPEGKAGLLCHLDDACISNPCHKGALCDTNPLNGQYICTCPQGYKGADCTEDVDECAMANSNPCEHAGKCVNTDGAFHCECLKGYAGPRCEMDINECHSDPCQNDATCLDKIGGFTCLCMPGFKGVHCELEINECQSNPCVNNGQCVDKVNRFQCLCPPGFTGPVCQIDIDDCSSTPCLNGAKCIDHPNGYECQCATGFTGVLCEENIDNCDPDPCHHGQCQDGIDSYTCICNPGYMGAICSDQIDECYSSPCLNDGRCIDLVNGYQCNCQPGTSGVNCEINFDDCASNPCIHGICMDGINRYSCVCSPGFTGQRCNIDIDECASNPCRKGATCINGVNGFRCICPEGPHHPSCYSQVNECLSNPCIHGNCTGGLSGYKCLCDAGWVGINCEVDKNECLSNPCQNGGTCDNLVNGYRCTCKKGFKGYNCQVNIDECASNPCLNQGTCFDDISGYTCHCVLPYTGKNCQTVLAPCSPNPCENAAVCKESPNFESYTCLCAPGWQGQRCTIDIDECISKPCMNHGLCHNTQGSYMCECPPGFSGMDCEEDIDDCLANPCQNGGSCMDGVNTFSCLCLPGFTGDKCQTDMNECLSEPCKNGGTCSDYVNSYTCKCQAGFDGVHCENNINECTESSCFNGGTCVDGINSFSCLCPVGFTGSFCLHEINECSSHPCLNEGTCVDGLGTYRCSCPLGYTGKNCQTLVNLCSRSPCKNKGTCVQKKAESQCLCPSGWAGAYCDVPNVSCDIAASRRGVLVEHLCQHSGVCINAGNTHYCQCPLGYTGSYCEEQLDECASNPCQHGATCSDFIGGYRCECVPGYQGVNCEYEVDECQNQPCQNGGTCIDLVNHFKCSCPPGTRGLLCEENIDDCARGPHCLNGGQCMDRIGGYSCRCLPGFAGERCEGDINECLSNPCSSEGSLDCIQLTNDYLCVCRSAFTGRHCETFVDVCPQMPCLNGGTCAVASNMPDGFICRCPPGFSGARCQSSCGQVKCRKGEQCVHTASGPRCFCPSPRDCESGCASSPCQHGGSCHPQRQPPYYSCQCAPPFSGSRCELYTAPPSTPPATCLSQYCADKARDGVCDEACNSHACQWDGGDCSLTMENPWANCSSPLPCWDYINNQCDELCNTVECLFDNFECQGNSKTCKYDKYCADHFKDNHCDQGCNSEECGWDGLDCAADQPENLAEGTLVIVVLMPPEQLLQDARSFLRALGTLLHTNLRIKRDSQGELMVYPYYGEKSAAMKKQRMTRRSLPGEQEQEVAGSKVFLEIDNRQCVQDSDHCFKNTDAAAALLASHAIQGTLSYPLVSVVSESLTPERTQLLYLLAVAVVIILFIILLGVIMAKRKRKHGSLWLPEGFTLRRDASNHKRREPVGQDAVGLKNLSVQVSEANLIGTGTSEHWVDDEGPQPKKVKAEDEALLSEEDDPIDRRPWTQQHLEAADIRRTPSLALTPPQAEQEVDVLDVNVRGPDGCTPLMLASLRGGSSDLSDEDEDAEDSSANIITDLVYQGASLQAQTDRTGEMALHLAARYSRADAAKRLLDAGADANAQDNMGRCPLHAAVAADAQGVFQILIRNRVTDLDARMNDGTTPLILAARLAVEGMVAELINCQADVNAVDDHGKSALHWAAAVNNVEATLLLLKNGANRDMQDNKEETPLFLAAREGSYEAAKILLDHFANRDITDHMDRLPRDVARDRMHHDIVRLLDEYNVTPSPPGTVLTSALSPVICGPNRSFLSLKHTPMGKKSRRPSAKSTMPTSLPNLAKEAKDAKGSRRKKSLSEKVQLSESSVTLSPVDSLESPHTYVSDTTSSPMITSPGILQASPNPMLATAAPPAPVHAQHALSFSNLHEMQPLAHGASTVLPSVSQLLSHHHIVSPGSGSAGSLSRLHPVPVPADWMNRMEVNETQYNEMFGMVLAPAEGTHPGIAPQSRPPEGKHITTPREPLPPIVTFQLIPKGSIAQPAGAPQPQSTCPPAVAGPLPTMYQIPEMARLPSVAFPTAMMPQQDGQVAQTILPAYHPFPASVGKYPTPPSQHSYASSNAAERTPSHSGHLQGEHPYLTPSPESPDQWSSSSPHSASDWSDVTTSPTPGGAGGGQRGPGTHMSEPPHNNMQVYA
Sequence of Pro-neuregulin-1, membrane-bound isoform (Homo sapiens) (Q02297 whole entry, looked up, the tested form may be a part, canonical isoform): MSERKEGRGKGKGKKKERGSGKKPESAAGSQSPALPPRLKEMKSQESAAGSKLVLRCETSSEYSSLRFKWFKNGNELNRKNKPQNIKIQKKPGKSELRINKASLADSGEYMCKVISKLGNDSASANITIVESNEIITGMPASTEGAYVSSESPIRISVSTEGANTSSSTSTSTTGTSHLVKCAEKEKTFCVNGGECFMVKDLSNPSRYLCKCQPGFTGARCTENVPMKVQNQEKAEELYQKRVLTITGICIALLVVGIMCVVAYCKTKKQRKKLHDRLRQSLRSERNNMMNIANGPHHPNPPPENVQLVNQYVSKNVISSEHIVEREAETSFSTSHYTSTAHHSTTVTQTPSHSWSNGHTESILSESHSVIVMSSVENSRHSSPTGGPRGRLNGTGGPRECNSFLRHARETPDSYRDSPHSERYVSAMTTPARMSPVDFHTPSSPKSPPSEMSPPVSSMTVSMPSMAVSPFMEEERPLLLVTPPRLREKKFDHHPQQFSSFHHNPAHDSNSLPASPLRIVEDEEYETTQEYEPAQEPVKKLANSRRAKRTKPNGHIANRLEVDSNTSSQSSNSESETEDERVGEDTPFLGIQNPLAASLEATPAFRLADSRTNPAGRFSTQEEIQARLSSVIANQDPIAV

On to `CC(CCN1CCc2nc(-c3ccccc3)c(-c3ccccc3)cc2C1)=NO[C@@H](C)c1cc(-c2c(C)cc(C)cc2C)no1`, for which the composite z-score in assay [1] is 0.037; in assay [2], 0.0468; in assay [3], -0.14; in [4], 0.155; in assay [5] it was -0.846; in [6], 0.129. The composite z-score in assay [7] is 0.55; in assay [9], 0.0035; in assay [10] it was -0.13; in [11] it was 0.535; in [15], 0.838; in [17], -0.186. Further, the composite z-score in [18] is -0.0011; in [19], -1.29; in assay [20] it was -0.17. The z-score in assay [8] was 0.687 (inactive); in assay [12], -0.295 (inactive); in assay [13] it was -0.974 (inactive); in assay [14], -3.2 (inactive); in [16], -0.394 (inactive).

Regarding `CC(C)CON=C1C[C@@H](O)[C@@H](O)[C@@H]2[C@@H]3C(=O)N(Cc4ccccc4)C(=O)[C@@H]3CC[C@H]12`, the composite z-score is -0.467 in assay [1]; 0.0791 in assay [2]; -0.143 in assay [3]; -0.0185 in [4]; 0.587 in assay [5]; 0.349 in assay [6]. Besides, the composite z-score in assay [7] was 0.0796; in [9], -0.153; in assay [10] it was -0.204; in assay [11] it was -0.238; in [15], 0.12; in assay [17], -0.117. Moreover, the composite z-score amounted to 0.454 in assay [18], 0.824 in assay [19] and 0.088 in assay [20]. Besides, the z-score in assay [8] is 0.602 (inactive); in assay [12] it was -0.549 (inactive); in assay [13] it was -0.449 (inactive); in assay [14], -1.17 (inactive); in assay [16] it was 0.843 (inactive).

Regarding `CCCNC(=O)OC[C@H]1O[C@H](CCON=C2C[C@@H](O)[C@@H](O)[C@@H]3[C@@H]4C(=O)N(CC)C(=O)[C@@H]4CC[C@@H]23)C=C[C@@H]1Oc1ccc(OC)cc1`, the composite z-score was -0.465 in [1]; 0.142 in assay [2]; -0.0165 in assay [3]; 0.64 in assay [4]; 0.705 in assay [5]; 0.628 in [6]. In addition, the composite z-score in assay [7] was 0.898; in [9] it was 0.46; in assay [10], -0.0645; in [11] it was 1.07; in [15], 1.04; in [17], -0.0932. Also, the composite z-score was 0.64 in [18], 1.05 in assay [19] and -0.0605 in assay [20]. For the same compound, the z-score in assay [8] was 0.36 (inactive); in [12] it was -0.284 (inactive); in [13] it was -0.0922 (inactive); in [14], -0.768 (inactive); in assay [16], 0.536 (inactive).

`CC(C)[C@H](NC(=O)OC(C)(C)C)[C@@H](O)CC(=O)C(C)(C)C`: the composite z-score in [1] is -0.507; in assay [2] it was 0.205; in assay [3] it was 0.0103; in assay [4] it was 0.209; in assay [5], 0.541; in assay [6], -0.144. In addition, the composite z-score was -0.295 in assay [7]; 0.0986 in assay [9]; 0.107 in [10]; -0.377 in [11]; 0.0487 in assay [15]; -0.215 in assay [17]. The composite z-score in assay [18] is 0.838; in [19], -0.0208; in assay [20] it was 0.0514. In addition, the z-score in [8] was 0.46 (inactive); in [12], 0.24 (inactive); in assay [13], 0.0646 (inactive); in [14] it was 0.552 (inactive); in assay [16], 0.782 (inactive).

As to `COC(=O)CC=C[C@@H](C)[C@@H](C=NOC[C@@H](C)[C@H](OCc1ccccc1)C(C)C)OC`, the composite z-score in [1] is -0.598; in [2], -0.163; in assay [3] it was -0.0985; in [4], 0.229; in assay [5], 0.0445; in [6], -0.296. Further, the composite z-score in assay [7] is 0.413; in assay [9] it was -0.0348; in assay [10], -0.395; in assay [11], 0.823; in assay [15], 0.227; in [17] it was -0.215. Moreover, the composite z-score in [18] is 0.293; in assay [19] it was 0.232; in [20] it was -0.126. For the same compound, the z-score in assay [8] is 0.947 (inactive); in assay [12], 0.0783 (inactive); in [13], -0.466 (inactive); in assay [14], 1.13 (inactive); in assay [16], -0.0725 (inactive).

For the compound `COc1ccc(OC[C@@H](CO)OC)cc1`, the composite z-score in assay [1] was -0.306; in assay [2] it was 0.415; in assay [3], -0.0512; in [4], 0.3; in assay [5] it was 0.0354; in assay [6] it was -0.156. In addition, the composite z-score in assay [7] was -0.0824; in assay [9], 0.0746; in assay [10], -0.0994; in [11], -0.601; in assay [15] it was -0.0777; in assay [17], -0.185. Moreover, the results for the composite z-score in [18], in assay [19] and in assay [20] were 0.802, -0.176 and -0.0381, respectively. The z-score in assay [8] was 0.759 (inactive); in assay [12], -0.368 (inactive); in [13] it was -0.199 (inactive); in assay [14], -0.302 (inactive); in assay [16], 0.418 (inactive).

For `CC(=O)OC[C@H]1O[C@H](CC=NO[C@@H](C)c2cn([C@H](CO)Cc3ccccc3)nn2)C=C[C@@H]1OC(C)=O`, the composite z-score is -0.513 in assay [1]; 0.386 in assay [2]; -0.104 in [3]; 0.649 in assay [4]; 0.804 in assay [5]; 1.24 in assay [6]. Also, the composite z-score in [7] was 0.732; in assay [9] it was 0.275; in [10], 0.225; in [11] it was 1.56; in assay [15], 0.96; in assay [17], -0.0137. The composite z-score in [18] was found to be 0.336; in assay [19], 0.55; in assay [20], 0.0035. The z-score is 0.386 (inactive) in assay [8]; -0.283 (inactive) in assay [12]; -0.359 (inactive) in [13]; -0.346 (inactive) in assay [14]; -0.477 (inactive) in assay [16].

For the compound `C[C@H]1CC[C@H]2C(=O)O[C@H](CO)CN2[C@@H]1c1ccc(Br)cc1`, the composite z-score was -0.334 in assay [1]; 0.544 in [2]; -0.166 in assay [3]; 0.051 in [4]; -0.288 in assay [5]; -0.102 in assay [6]. Besides, the composite z-score was -0.238 in [7]; -0.148 in assay [9]; 0.2 in assay [10]; 0.995 in assay [11]; 0.139 in assay [15]; -0.141 in assay [17]. The composite z-score in assay [18] was 0.417; in [19], -0.811; in [20], -0.0738. Further, the z-score in assay [8] was 1.11 (inactive); in assay [12], -1.57 (inactive); in assay [13], -16.2 (active); in assay [14], -3.33 (inactive); in [16], 1.88 (inactive).

For `O=C1[C@H]2[C@H]3[C@H](O)[C@H](O)CC(=NOC[C@@H](O)COCc4ccco4)[C@@H]3CC[C@H]2C(=O)N1Cc1ccccc1`, the composite z-score in [1] is -0.645; in [2] it was 0.389; in assay [3] it was -0.171; in assay [4] it was -0.0702; in assay [5], 0.0535; in assay [6] it was 0.39. Also, the composite z-score in assay [7] is 1.24; in [9] it was 0.248; in [10], -0.115; in assay [11], 1.53; in assay [15] it was 2.66; in assay [17], -0.166. Besides, the composite z-score in assay [18] was determined as 1.04; in [19] it was 0.841; in [20] it was 0.0673. Moreover, the z-score in assay [8] is 0.668 (inactive); in [12], -0.444 (inactive); in assay [13] it was -0.801 (inactive); in assay [14], -1.63 (inactive); in assay [16], 0.267 (inactive).
